The source made the active and inactive calls.

The nature of assay [1]: compounds binding Alexa647 anti-His antibody – biochemical, small-molecule microarray, 635 nm fluorescence, artefact control for SMM control protein annotation, primary screen (AID 1128).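 Also: score merges feature fluorescence with signal-to-noise for each printed compound spot.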 Particulars: higher = more signal.
In assay [2] the test system is Human papillomavirus type 1a E7 protein (residues 1-88). Put plainly: HPV1a E7 small-molecule binders, primary screen, biochemical, small-molecule microarray, residues 1-88, 635 nm (AID 1129). Particulars: small-molecule microarray binding, fluorescence 635 nm; higher = more signal.
Assay [3] addresses Focal adhesion kinase 1 (Homo sapiens) (UniProt Q05397). Put plainly: PTK2 protein binding on printed compound slides – biochemical, small-molecule microarray, 635/667 nm fluorescence, BSA, DTT, primary screen (AID 1130).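 Also: composite of spot emission at 667 nm and signal to noise over triplicate slides.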 The note with it: 635 nm fluorescence, higher = more signal.
The test system of assay [4] is Fibrinogen (Alexa647-labelled). Description: Alexa647-fibrinogen binding to printed small molecules – biochemical, small-molecule microarray, 635/667 nm fluorescence, artefact control for SMM control-protein annotation, profiling panel (AID 1131).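 Also: z-score merges 667 nm fluorescence with per-spot signal-to-noise over triplicate slides.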 Particulars: fibrinogen-A647 binding fluorescence, higher = more signal.
The target in assay [5] is Follistatin (Homo sapiens) (UniProt P19883). Description: FST protein binding to printed compounds – biochemical, small-molecule microarray, 635/667 nm fluorescence, primary screen (AID 1132). Particulars: 635 nm fluorescence, higher = more signal.
Chain of Follistatin (Homo sapiens) (P19883 whole entry, looked up): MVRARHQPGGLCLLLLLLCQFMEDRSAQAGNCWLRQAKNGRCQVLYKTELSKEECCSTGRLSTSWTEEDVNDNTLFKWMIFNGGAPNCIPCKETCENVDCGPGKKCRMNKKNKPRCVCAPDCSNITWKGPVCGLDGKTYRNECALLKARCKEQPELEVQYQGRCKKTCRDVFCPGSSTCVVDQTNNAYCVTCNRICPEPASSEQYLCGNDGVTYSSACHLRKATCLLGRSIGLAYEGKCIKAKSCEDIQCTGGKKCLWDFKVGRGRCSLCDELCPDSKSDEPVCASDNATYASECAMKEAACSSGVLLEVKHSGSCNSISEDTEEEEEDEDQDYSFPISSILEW
Assay [6] has as its target Fibroblast growth factor 2 (Homo sapiens) (UniProt P09038). Description: basic fibroblast growth factor binding to printed compounds – biochemical, small-molecule microarray, 635/667 nm fluorescence, primary screen (AID 1133). Particulars: FGF2, fluorescence 635/667, higher = more signal.
Assay [7] is described as follows: JC-1 mitochondrial potential readout, lung cancer cells – cell-based, A549, JC-1 fluorescence, basal, 24 h, 100 nL, profiling panel (AID 1138).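 Also: A549 lung adenocarcinoma cells under basal conditions with no added stimulus; test concentration not given here.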 The note with it: higher = more signal.
The test system of assay [8] is Lefty1. Description: Lefty1 protein binding to printed compounds – biochemical, small-molecule microarray, 635/667 nm fluorescence, primary screen (AID 1139). Particulars: fluorescence 635/667, higher = more signal.
The subject of assay [9] is wheat germ agglutinin (Triticum aestivum), Alexa647-labelled. Put plainly: Alexa647-WGA lectin binding to printed small molecules – biochemical, small-molecule microarray, 635/667 nm fluorescence, artefact control for SMM control-protein annotation, profiling panel (AID 1140).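 Also: score merges 667 nm feature emission with signal to noise over triplicate slides.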 The note with it: WGA-A647 binding, 635 nm fluorescence, higher = more signal.
Assay [10] deals with Luciferin 4-monooxygenase (Photinus pyralis) (UniProt P08659). Description: inhibition of purified Photinus pyralis luciferase – biochemical, luminescence, purified enzyme, 2006 set, primary screen (AID 1141).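 Also: cell-free assay with purified firefly luciferase at 100 ng per well in PBS; test concentration not given here.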 Particulars: purified firefly luciferase, SteadyGlo luminescence, 30 min; higher = more signal, called active from +8 up or from −8 down.
Chain of Luciferin 4-monooxygenase (Photinus pyralis) (P08659 whole entry, looked up): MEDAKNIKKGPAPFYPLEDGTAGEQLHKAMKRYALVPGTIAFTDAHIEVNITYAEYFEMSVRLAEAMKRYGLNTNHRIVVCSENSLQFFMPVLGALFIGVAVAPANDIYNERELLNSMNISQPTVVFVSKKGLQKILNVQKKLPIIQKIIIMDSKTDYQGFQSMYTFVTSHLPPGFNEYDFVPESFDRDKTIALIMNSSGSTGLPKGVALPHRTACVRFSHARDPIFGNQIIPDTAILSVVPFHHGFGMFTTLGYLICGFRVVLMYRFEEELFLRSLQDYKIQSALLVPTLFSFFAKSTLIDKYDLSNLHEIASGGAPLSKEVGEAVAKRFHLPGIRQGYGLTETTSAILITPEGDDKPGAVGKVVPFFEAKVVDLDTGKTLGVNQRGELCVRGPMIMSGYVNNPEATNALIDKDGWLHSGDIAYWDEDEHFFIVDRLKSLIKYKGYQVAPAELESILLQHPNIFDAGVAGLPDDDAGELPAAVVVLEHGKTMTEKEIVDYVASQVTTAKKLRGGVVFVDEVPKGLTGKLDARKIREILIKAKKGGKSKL

Chain of Focal adhesion kinase 1 (Homo sapiens) (Q05397 whole entry, looked up): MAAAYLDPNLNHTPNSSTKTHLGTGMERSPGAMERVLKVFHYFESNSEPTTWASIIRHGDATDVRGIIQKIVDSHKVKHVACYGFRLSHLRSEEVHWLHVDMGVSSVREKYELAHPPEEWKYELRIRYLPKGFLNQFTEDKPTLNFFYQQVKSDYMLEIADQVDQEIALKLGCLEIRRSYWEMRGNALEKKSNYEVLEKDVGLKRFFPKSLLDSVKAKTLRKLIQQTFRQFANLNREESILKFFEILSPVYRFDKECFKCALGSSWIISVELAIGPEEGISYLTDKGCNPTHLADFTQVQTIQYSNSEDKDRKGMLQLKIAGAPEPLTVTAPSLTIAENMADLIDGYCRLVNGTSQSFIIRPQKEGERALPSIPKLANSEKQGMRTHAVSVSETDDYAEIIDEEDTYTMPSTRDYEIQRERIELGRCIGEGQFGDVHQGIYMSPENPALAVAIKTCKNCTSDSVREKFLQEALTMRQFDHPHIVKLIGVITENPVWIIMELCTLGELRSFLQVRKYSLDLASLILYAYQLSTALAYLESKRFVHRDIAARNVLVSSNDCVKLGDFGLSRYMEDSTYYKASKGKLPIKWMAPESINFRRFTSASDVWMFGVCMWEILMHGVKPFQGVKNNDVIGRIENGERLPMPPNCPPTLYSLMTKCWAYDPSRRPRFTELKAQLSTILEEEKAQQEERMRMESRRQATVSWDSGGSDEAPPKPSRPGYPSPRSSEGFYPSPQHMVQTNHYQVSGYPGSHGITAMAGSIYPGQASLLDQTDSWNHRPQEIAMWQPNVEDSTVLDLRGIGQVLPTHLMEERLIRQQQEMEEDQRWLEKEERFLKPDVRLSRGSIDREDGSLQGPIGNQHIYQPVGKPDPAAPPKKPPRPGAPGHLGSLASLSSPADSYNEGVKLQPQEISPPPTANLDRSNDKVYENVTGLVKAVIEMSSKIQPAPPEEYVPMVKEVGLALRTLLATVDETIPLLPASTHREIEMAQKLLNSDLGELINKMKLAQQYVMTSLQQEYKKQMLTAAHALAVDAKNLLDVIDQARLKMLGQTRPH
Chain of Fibroblast growth factor 2 (Homo sapiens) (P09038 whole entry, looked up): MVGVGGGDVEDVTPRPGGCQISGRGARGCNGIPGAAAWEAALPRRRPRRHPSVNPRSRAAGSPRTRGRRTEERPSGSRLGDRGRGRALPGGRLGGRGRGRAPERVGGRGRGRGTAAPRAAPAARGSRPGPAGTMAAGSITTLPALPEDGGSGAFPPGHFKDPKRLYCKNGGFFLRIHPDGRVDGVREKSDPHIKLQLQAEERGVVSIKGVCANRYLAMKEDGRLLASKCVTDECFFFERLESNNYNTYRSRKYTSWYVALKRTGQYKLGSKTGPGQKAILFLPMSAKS

For the compound `O=C1C2C=CC(C(O)c3ccccn3)N(Nc3ccccc3)C2C(=O)N1c1ccccc1` (stereo not given), the composite z-score in assay [1] is 0.0213; in assay [2], 0.0731; in assay [3] it was 0.478; in [4], 0.339; in assay [5] it was 0.0784; in assay [6], -0.424. For the same compound, the composite z-score in assay [8] worked out at 0.144; in assay [9] it was 1.14. In addition, the values for the z-score in [7] and in [10] were 0.327 and -1.08 (inactive), respectively.

Regarding `O=C1N(CCS(=O)(=O)c2ccccc2)c2ccccc2[C@H]2OC(c3ccc(OCCCO)cc3)=N[C@@]12CCS(=O)(=O)c1ccccc1`, the composite z-score in assay [1] turned out to be 3.19; in assay [2], 1.21; in assay [3], 0.634; in [4], 0.943; in assay [5], 1.42; in assay [6] it was 1.74. Besides, the composite z-score in [8] stood at 0.589; in assay [9], 0.816. In addition, the z-score in [7] was -1.23; in assay [10], -3.3 (inactive).

For the compound `CC(C)(C)OC(=O)CC[C@]1(C(=O)O)COC(c2ccc(OCCCO)cc2)=N1`, the composite z-score in assay [1] was 0.541; in assay [2] it was -0.173; in [3] it was -0.108; in assay [4] it was 0.68; in [5], -0.747; in assay [6], -1.23. For the same compound, the composite z-score in assay [8] is -0.552; in assay [9], 0.62. The z-score was 0.352 in [7] and -0.306 (inactive) in assay [10].

As for `CCCC[C@H]1OB(O)C[C@H]2C1=C(COc1ccccc1)Cn1c(=O)n(-c3ccccc3)c(=O)n12`, the composite z-score was 0.458 in [1]; 0.711 in assay [2]; -0.0229 in [3]; 0.333 in assay [4]; 1.1 in assay [5]; 0.302 in [6]. The composite z-score is 0.976 in assay [8] and 0.09 in assay [9]. Moreover, the values for the z-score in assay [7] and in assay [10] were -0.0843 and -0.25 (inactive), respectively.

Consider `C=C(C)[C@@H]1CC=C(C(O)C2C=CC3C(=O)N(C4CCCCC4)C(=O)C3N2Nc2ccc(OC)cc2)CC1` (stereo not given in full), for which the composite z-score was found to be 0.736 in assay [1]; 1.21 in [2]; 0.589 in assay [3]; 1 in assay [4]; 1.17 in assay [5]; 0.723 in assay [6]. For the same compound, the composite z-score in [8] was 0.606; in assay [9], 0.46. Also, the z-score in [7] was 0.677; in [10], -0.392 (inactive).

For the compound `CC[C@@H]1[C@@H]2C3C(=O)N(CC)C(=O)C3CC(=O)[C@@H]2[C@H](c2ccc(C)cc2)N1S(=O)(=O)c1ccc(C)cc1` (stereo not given in full), the composite z-score in assay [1] is 0.189; in assay [2] it was 1.2; in assay [3], 0.381; in assay [4], -0.826; in assay [5], 0.573; in assay [6], -0.415. Besides, the figures for the composite z-score in [8] and in assay [9] were 0.417 and 0.519, respectively. In addition, the z-score is -0.0765 in assay [7] and 1.46 (inactive) in [10].

Take `C=CCOc1ccc([C@@H]2CC=C(C(=O)OCC)[C@H](c3cccc(Br)c3)N2S(=O)(=O)c2ccc(C)cc2)cc1`: the composite z-score is -0.296 in assay [1]; 0.0511 in [2]; -0.209 in assay [3]; -0.161 in [4]; 0.199 in [5]; -0.0901 in assay [6]. Moreover, the composite z-score in assay [8] was -0.109; in assay [9] it was 0.268. For the same compound, the z-score was 3.89 in assay [7] and 0.594 (inactive) in assay [10].

For `C=C(COC)C(=O)CC[C@H](OC(=O)c1ccccc1-c1ccccc1C(=O)O)c1ccc(CO)o1`, the composite z-score in assay [1] was 0.581; in [2], 0.154; in assay [3], 0.36; in assay [4], -0.576; in [5] it was 1.35; in assay [6], 1.66. In addition, the composite z-score in assay [8] was 1.5; in assay [9] it was -0.2. Besides, the z-score in assay [7] was -0.666; in [10], -0.846 (inactive).

Take `CC(=O)NCCCC[C@@H]1NC(=O)[C@H]2C[C@@H](C(=O)NCCCCCN)[C@@H](c3cccc(OCCO)c3)N2C1=O`: the composite z-score in assay [1] stood at 2.38; in [2], 0.759; in assay [3], 1.38; in assay [4], 0.829; in assay [5], 0.763; in assay [6], 0.275. Also, the composite z-score amounted to 0.279 in assay [8] and 1.1 in [9]. Moreover, the z-score was 0.0821 in [7] and -0.0548 (inactive) in [10].

Turning to `C=CCC(OC(C)=O)[C@@H]1[C@@H](N(Cc2ccc(-c3ccccc3)cc2)C(=O)Cc2ccc(OC)cc2)c2cc(OCCCO)ccc2N1C(=O)c1ccc(-c2ccccc2)cc1` (stereo not given in full), the composite z-score in [1] was -0.163; in [2], 0.152; in assay [3], 0.855; in [4], 0.137; in assay [5], 0.409; in assay [6], -0.0805. Moreover, the composite z-score in assay [8] turned out to be 0.182; in assay [9], 0.495. Further, the z-score in assay [7] was 2.32; in assay [10] it was -0.663 (inactive).

For `COc1ccc([Si](C)(C)[C@@H]2[C@@H](CC(=O)N(CCO)Cc3ccccc3)O[C@]3(C(=O)N(Cc4ccc(N5CCOC5=O)cc4)c4ccccc43)[C@H]2C)cc1`, the composite z-score in assay [1] came out at 1.56; in assay [2], 0.595; in assay [3] it was 0.294; in assay [4] it was 0.631; in [5], 1.17; in [6], 1.05. Further, the composite z-score in [8] turned out to be 1.48; in assay [9], 0.415. In addition, the values for the z-score in [7] and in [10] were -0.147 and -0.356 (inactive), respectively.

Regarding `C[C@H]1NC(=O)C([C@@H](C)OCc2ccccc2)NC(=O)[C@@]23C(=O)N[C@@H](Cc4ccccc4)C2[C@H](C)[C@@]2(C)O[C@H]2C3/C=C/CC/C=C/CNC1=O` (stereo not given in full), the composite z-score is -0.342 in [1]; -0.413 in assay [2]; -0.305 in [3]; 0.42 in assay [4]; 0.607 in [5]; 0.588 in assay [6]. For the same compound, the composite z-score is 0.331 in assay [8] and 0.384 in assay [9]. For the same compound, the z-score in assay [7] is -0.198; in assay [10], -0.749 (inactive).

As for `CO[C@H]1O[C@H](CO)[C@@H](OC(=O)c2ccc(Br)cc2)[C@@H]2OC(=O)[C@H](Cc3cccc(Br)c3)C/C=C/C[C@@H](Cc3cccc(Br)c3)C(=O)O[C@@H]12`, the composite z-score in assay [1] worked out at 1.58; in [2], 1.05; in assay [3], 0.214; in [4] it was 0.647; in assay [5], 1.02; in [6] it was 0.897. In addition, the values for the composite z-score in assay [8] and in assay [9] were 0.442 and 0.31, respectively. Further, the results for the z-score in assay [7] and in [10] were 1.02 and 0.0021 (inactive), respectively.

As to `COCCOC(=O)N1C(=O)[C@@]2(c3ccccc31)[C@H](c1ccccc1OCCO)N1[C@H](c3ccccc3)[C@H](c3ccccc3)OC(=O)[C@H]1[C@@H]2C(=O)N1CCc2cc(OC)c(OC)cc2C1`, the composite z-score turned out to be 1.14 in assay [1]; 0.659 in assay [2]; 0.413 in assay [3]; 0.457 in assay [4]; 1.27 in [5]; 1.36 in assay [6]. Further, the composite z-score is 0.756 in assay [8] and 0.435 in assay [9]. Moreover, the z-score was -1.03 in assay [7] and -0.209 (inactive) in assay [10].

As for `Cc1ccc(S[C@]2(C(=O)NCCN3CCOCC3)CC(=O)N(C3Cc4ccccc4C3)[C@@H]2c2ccc(CO)cc2)cc1`, the composite z-score in assay [1] is 1.22; in assay [2], 0.0419; in assay [3], 0.82; in assay [4], -0.778; in assay [5] it was -0.135; in assay [6], -0.592. Also, the composite z-score in assay [8] was -1.47; in [9] it was -0.278. Also, the z-score is 0.161 in assay [7] and 0.54 (inactive) in [10].

For the origin of these results see PubChem BioAssay.
